HT1080NT lethal: qHTS for induction of synthetic lethality in tumor cells producing 2HG: qHTS for the HT-1080-NT fibrosarcoma cell line; HT-1080-NT fibrosarcoma viability, CellTiter-Glo ATP luminescence, 48 h; Potency, µM (top dose mostly 46.1 µM), for the others: top-dose activity, negative = less viability, most hits filed as cytotoxic; 1.6% of 360,000 active; AID 686970, 2013;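 further: NT is the 2HG producing partner of a matched IDH1 knockdown line; potency means the concentration at half of the fitted maximal effect; 0% = DMSO-treated cells and -100% = media-only wells without cells; nearly all actives have a fitted effect of over 55% in size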
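750 cells/well, RPMI + 5% FBS; 2 h settle, compound pin-transfer, 48 h at 37 degrees C. CellTiter-Glo 10 min RT, luminescence. Normalized to DMSO and media-only wells.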
IL-1B inflam inh: qHTS for Inhibitors of Inflammasome Signaling: IL-1-beta AlphaLISA Primary Screen | THP-1 LPS/ATP IL-1B secretion, AlphaLISA, 16 h; stronger effect = lower value | activity change, % at 57.5 µM | 4.7% of 360,000 active | AID 743279, 2014; in the data active means activity change below about -50%; inconclusive means mostly about -30% to -49%
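THP-1 cells pretreated 1 hr with compounds (up to 57.5 uM final), then stimulated with LPS (250 ng/mL final) plus ATP (1.25 mM final); secreted IL-1B measured by AlphaLISA after 16 hr, decreased signal indicating inhibition.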
TDP1 cell noCPT: qHTS for Inhibitors of human tyrosyl-DNA phosphodiesterase 1 (TDP1): qHTS in cells in absence of CPT. DT40 Tdp1-/- hTDP1 cells, no CPT, ATP luminescence, 48 h. 15% of 420,000 active. Potency, µM (series often up to 46.2 µM), for inactives: top-dose activity change, negative = growth inhibition, usual class: inhibitors. AID 686978, 2013; further: potency means the concentration at half of the fitted maximal effect; nearly all actives have a fitted effect of over 55% in size
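Chicken DT40 Tdp1-/- cells complemented with human TDP1, screened without camptothecin (DMSO vehicle only), 400 cells/well. Compounds pin-transferred, cells incubated at 37 °C for at least 48 hr. Growth read as ATP-dependent luminescence (CellTiter-Glo, 30 min at RT).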
TDP1 cell CPT: qHTS for Inhibitors of human tyrosyl-DNA phosphodiesterase 1 (TDP1): qHTS in cells in presence of CPT; chicken DT40 Tdp1-/-;hTDP1 cells + 20 nM CPT, ATP luminescence, 48 h; Potency, µM (highest dose often 46.2 µM), inactives show top-dose activity change, negative = growth inhibition, actives largely listed as inhibitors; 12% of 420,000 active; AID 686979, 2013; further: potency means the concentration at half of the fitted maximal effect; nearly all actives have a fitted effect of over 55% in size
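Chicken DT40 Tdp1-/- cells stably complemented with human TDP1 were seeded at 400 cells/well in medium containing 20 nM camptothecin, exposed to pin-transferred compounds, and grown at 37 °C for at least 48 hr. Viability was read as ATP luminescence.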
HT1080 IDH1KD tx: qHTS for induction of synthetic lethality in tumor cells producing 2HG: qHTS for the HT-1080-IDH1KD cell line; HT-1080 IDH1 knockdown viability, ATP luminescence, 48 h; Potency, µM (top dose mostly 46.1 µM), for the others: at the top dose activity, negative = toxicity, usual class: cytotoxic; 2% of 360,000 active;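 further: potency means the concentration at half of the fitted maximal effect; 0% = DMSO wells and -100% = cell-free medium wells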
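Using the IDH1-knockdown HT-1080 line run in the same batch and compound series as the NT line, viability after 48 h at 37 °C was determined by CellTiter-Glo luminescence and expressed as % activity.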
Starred values were filed as active, the others as inactive; ? = inconclusive; nt = no result shown. Sampled rows, rich in hits. Any-hit rate of the full collection: about 19%. Unless noted, the call rests on the fitted dose curve; in most records, active means well fitted curve in the direction sought with a large enough effect; inconclusive means small, poorly fitted or top-dose-only effect, or another doubt; inactive means no such curve, though single readings can be large; an effect the other way counts as inactive or inconclusive. Unless noted, on the % scale 0 is the no-effect control and ±100 the full control effect.

SMILES | HT1080NT lethal | IL-1B inflam inh | TDP1 cell noCPT | TDP1 cell CPT | HT1080 IDH1KD tx
CCCSc1nc(C)c(CC(=O)O)c(=O)[nH]1 | 21% | 0 | 0% | 18% | 10%
CCc1ccc(C2NC(=S)NC3=C2C(=O)N(c2ccccc2OC)C(c2ccc(CC)cc2)N3)cc1 (configuration not stated) | 1% | -79* | 18µM* | 16µM* | -3%
CCCN(CCC)C(=O)Cn1c(=O)n(CCCCCC(=O)Nc2ccccc2)c(=O)c2sccc21 | 2% | 18 | -27% | ? | 10%
N/C(=N\OC(=O)c1cccc(Cn2cc(C(F)(F)F)ccc2=O)c1)c1ccc(Cl)cc1 | ? | ? | 21µM* | ? | ?
Cc1cc(C)c2cc(C(=O)N3CCN(c4ncccc4C(F)(F)F)CC3)[nH]c2c1 | ? | -20 | 15µM* | ? | ?
COC(=O)c1cc(NC(=O)CCc2c(C)nc3cc(-c4ccccc4)nn3c2C)cc(C(=O)OC)c1 | nt | nt | 1% | 7% | nt
Cc1nn(-c2cccc(Cl)c2)c2nc(C(F)(F)F)[nH]c(=O)c12 | ? | 3 | 29µM* | ? | ?
CCN(CC)S(=O)(=O)c1ccc(/C=C/C(=O)OCC#N)cc1 | 1% | 4 | -8% | -7% | 2%
COc1ccc(C)cc1Nc1n[n+](-c2ccccc2)c(-c2cc([N+](=O)[O-])cc(OC)c2O)s1 | 0% | 7 | ? | 21µM* | 2%
Cc1cccc(N(CC(=O)Nc2ccccc2-c2ccccc2)S(=O)(=O)c2ccccc2)c1C | -4% | -5 | 23µM* | ? | 1%
CC(C)(C)c1ccc(OCC(=O)NCC2(N3CCOCC3)CCCCC2)cc1 | nt | nt | 16µM* | 13µM* | nt
Nc1c(C(=O)N/N=C/c2cccnc2)oc2nc(-c3ccco3)cc(-c3ccco3)c12 | 0% | -11 | 0.46µM* | 2.9µM* | -10%
O=C(NNC(=O)c1cc(-c2ccc(Cl)c(Cl)c2)nc2ccccc12)Nc1ccccc1 | ? | ? | ? | 15µM* | ?
O=C(O)CN1C(=O)C(=O)N(Cc2ccccc2F)C1=O | 5% | 2 | -5% | 7% | 6%
COc1ccccc1NC(=S)NCCSc1ccc(Cl)cc1 | 17% | 0 | -22% | -2% | 2%
CCNC(=O)CC1C(=O)N(c2ccc(F)cc2)C(=O)N1Cc1ccc(OC)c(OC)c1 (configuration not stated) | nt | nt | ? | -10% | nt
O=C1NC[C@H](CCCCN2CCN(CCc3ccc(O)cc3)C(=O)C2=O)N(CCc2ccc(O)cc2)C1=O | 14% | 4 | -6% | 3% | 7%
Cc1cccc(C)c1NC(=S)NCCSc1ccc(Cl)cc1 | -13% | -72* | ? | ? | -10%
COc1ccc2nc(NC(=O)Nc3cccc4ccccc34)sc2c1 | ? | 9 | 18µM* | ? | ?
COc1ccc(-c2nnn3c2nc(NCc2ccccc2)c2ccccc23)cc1 | 6% | 33 | 16% | -19% | 0%
Cc1ccc(S(=O)(=O)N(C)C[C@@H]2Oc3ncc(C#CCC(C)C)cc3C(=O)N([C@H](C)CO)C[C@H]2C)cc1 | -24% | -10 | 16µM* | ? | ?
CCOCC(=O)Nc1ccc(S(=O)(=O)N2CCC(c3nc4ccccc4[nH]3)CC2)cc1 | -5% | -9 | ? | -24% | -1%
O=C(CCC(=O)N1CCOc2ccccc21)NC1CCCCCC1 | 3% | 20 | -29% | -21% | 0%
